# Measurements as given in article PMC4552634, “A New Set of Chemical Starting Points with Plasmodium falciparum Transmission-Blocking Potential for Antimalarial Drug Discovery” (PLoS ONE, 2015).
# Where two headings read alike, the source gives them in different places. Screen size: about 13,000 compounds; about 3,200 (25%) showed an effect of 50% or more. This is one part of the list.
# System: P. falciparum stage V gametocytes
# Set-up: BacTiter-Glo ATP luminescence viability of purified stage V gametocytes in 384-well plates, per cent inhibition versus DMSO
# Conditions: 48 h, 5 µM, inhibitor
Structure (SMILES),% Inhibition,% Inhibition (% Inhibition)
O=C1Nc2cccc3c2C1(CCCCN1CCC(c2cc4ccncc4[nH]2)CC1)CCC3 (centres unmarked) [TCMDC-141151],–,27.49%
Cc1cc(-c2c[nH]c3ncc(-c4cccc5ncccc45)cc23)ccc1C(=O)O.O=C(O)C(F)(F)F [TCMDC-136377],16.5%,–
CC1CN=C(c2cccc(NC(=O)Nc3cccc(C4=NCC(C)N4)c3)c2)N1 (centres unmarked) [TCMDC-137194],7.217%,–
CCNC(=O)Nc1ccc(N(C)c2ccnc(Nc3ccc(CS(C)(=O)=O)cc3)n2)cc1 [TCMDC-138759],-39.6%,–
Clc1ccc2nc(-c3cccnc3)[nH]c2c1 [TCMDC-142012],6.492%,–
COc1ccc(C(C)Nc2nc(N)c3cc(OC)c(OC)cc3n2)cc1.Cl (stereo not drawn) [TCMDC-131891],10.29%,–
CN(C)Cc1cccc2[nH]c(-c3csc(Cc4cc(Cl)ccc4OCc4ccccc4)n3)nc12 [TCMDC-132174],97.26%,–
Fc1ccc(NC(=S)NN=Cc2ccccn2)cc1 [TCMDC-125521],108.6%,–
O=C(NC1CCCc2ccccc21)[C@@H]1CCCN1C(=O)c1ccc(O)c(-c2cccc([N+](=O)[O-])c2)c1 (stereo partly drawn) [TCMDC-140798],18.58%,–
CCOc1cc2ncnc(Nc3ccc(OCc4ccccc4OC)c(OC)c3)c2cc1OCC [TCMDC-131912],-29.04%,–
CN(C)CCNC(=O)[C@H](Cc1ccccc1)NC(=O)c1ccc(O)c(-c2ccc(Cl)c(Cl)c2)c1 [TCMDC-140864],22.21%,–
CC(Cc1ccc(OCCN2CCN(c3ccccc3)CC2)cc1)NCC(O)c1cccc(Cl)c1F (centres unmarked) [TCMDC-131531],24.37%,–
CC(C)C[C@@H](C(=O)N[C@H](C(=O)Nc1nccs1)C(C)(C)C)[C@H](CCC(F)(F)F)N(O)C=O [TCMDC-138178],1.039%,–
C=C[C@H]1CN2CC[C@H]1C[C@H]2[C@H](O)c1ccnc2ccc(OC)cc12 [TCMDC-123939],–,23.69%
CCCNc1ccc(-c2cc(C(N)=O)c3[nH]cc(C4CCN(S(=O)(=O)CC)CC4)c3c2)cn1 [TCMDC-136721],8.74%,–
Nc1ccc2nc(C=Cc3ccccc3)[nH]c2c1 [TCMDC-124430],29.38%,–
Cc1cc(N[C@@H](CC(C)C)C(=O)NCCc2ccccc2)nc(NCc2ccccc2C)n1 [TCMDC-134911],-9.933%,–
CCN(CC)CCNc1nccc(N(C)c2ccc(NC(=O)Nc3cc(C(F)(F)F)ccc3F)cc2)n1 [TCMDC-141632],74.5%,–
O=C1Nc2cccc3c2C1(CCCCN1CCC(c2cc4ccncc4[nH]2)CC1)CCC3 (centres unmarked) [TCMDC-141221],–,84.1%
O=C(/C=C/c1ccc(Cl)c(Cl)c1)NC1CCN(Cc2cccc(O)c2)CC1 [TCMDC-141738],-9.136%,–
O=C(NC1CCCc2ccccc21)[C@@H]1CCCN1C(=O)c1ccc(O)c(-c2ccc(Cl)c(Cl)c2)c1 (stereo partly drawn) [TCMDC-140867],31.83%,–
CS(=O)(=O)Nc1ccc2[nH]cc(C3CCN(CC(O)C4CCN(C(=O)/C=C/c5ccc(Cl)c(Cl)c5)CC4)CC3)c2c1 (stereo not drawn) [TCMDC-134176],30.58%,–
CCNC(=O)N[C@@H]1CN[C@@H](C#Cc2cc3c(Nc4ccc(OCc5cccc(F)c5)c(Cl)c4)ncnc3s2)C1 [TCMDC-135409],-11.09%,–
CC(C)NCc1ccc(-c2ccc(NC(=O)c3cccc(Cl)c3)cc2)cc1 [TCMDC-132592],87.86%,–
FC(F)(F)c1ccc2[nH]c(-c3ccc(-c4cccc(CNCc5cnn(-c6ccccc6)n5)c4)cc3)nc2c1.O=C(O)C(F)(F)F [TCMDC-132971],-20.04%,–
COc1ccc2nc(C)cc(Nc3ccc(N4CCN(C)CC4)cc3)c2c1 [TCMDC-125813],1.536%,–
O=C(Nc1ccc2nccc(N3CCN4CCC[C@H]4C3)c2c1)c1ccc(Cl)c(Cl)c1 [TCMDC-139628],19.58%,–

Structure (SMILES),% Inhibition,% Inhibition (% Inhibition)
CCc1cc(NC2CCN(C)CC2)nc(Nc2cccc(OC)c2)n1 [TCMDC-134002],40.04%,–
CC1(C)CCCN(Cc2c(O)ccc3c(=O)c(-c4nc5ccccc5s4)c(N)oc23)C1 [TCMDC-124009],-3.964%,–
CCCC(C)NC(=O)/C=C/c1ccccc1-c1cccc(OC)c1 (centres unmarked) [TCMDC-136229],-11.68%,–
COc1ccc(NC2=C(c3ccccc3)C(=O)c3ccccc32)cn1 [TCMDC-125501],36.53%,–
Cc1cccc2[nH]c(-c3ccc(-c4cccc(CN5CCC(C(N)=O)CC5)c4)cc3)nc12 [TCMDC-132694],-8.961%,–
CCCCNCc1ccc(-c2nc(CN(CCCn3ccnc3)C(=O)Nc3ccc(CC)cc3)cs2)cc1 [TCMDC-141639],61.14%,–
Cc1cccc2[nH]c(-c3ccc(-c4ccc(NC(=O)Nc5cccc(C#N)c5)cc4)cc3)nc12 [TCMDC-133196],-20.21%,–
O=C(NCCN1CCC(c2ccncc2)CC1)c1cccc(Nc2nccc(Nc3ccc(Oc4ccccc4)cc3)n2)c1 [TCMDC-138607],-52.85%,–
Cc1nccc2c(NC(=O)N[C@@H]3CCN(c4ncc(C(F)(F)F)cc4Br)C3)cccc12 [TCMDC-141942],13.41%,–
O=[N+]([O-])c1cccc(CNCC2CCN(Cc3ccc(-c4ccccc4)cc3)CC2)c1 [TCMDC-141208],17.3%,–
Cc1cc(N2C(N)=NC(N)=NC2(C)C)ccc1Cl [TCMDC-137705],-13.35%,–
Cc1cc2ncn(-c3nccc(NCc4ccc(F)c(C)c4)n3)c2cc1C [TCMDC-135880],65.21%,–
O=C(Nc1ccc(F)c(C(F)(F)F)c1)NC1CCN(CCCCCNC(=O)C2CC2c2ccc(Cl)c(Cl)c2)CC1 (stereo not drawn) [TCMDC-136259],97.75%,–
Cc1cc2[nH]c(-c3ccc(C(=O)NCCCN4CCN(c5cccc(Cl)c5)CC4)s3)nc2cc1Cl [TCMDC-140031],-0.02415%,–
CCOc1ccc2nc(C)cc(NN=Cc3cccc(F)c3)c2c1 [TCMDC-142093],73.55%,–
CN(C)c1cccc2c1nc(-c1ccco1)n2CCNCc1ccccc1 [TCMDC-133484],72.16%,–
COc1ccc2nccc([C@@H](O)CN3CCC(NC(=O)/C=C/c4ccc5[nH]c(=O)ccc5c4)CC3)c2c1 [TCMDC-141032],-20.87%,–
COc1cc(NC2CCCC(NCc3cn(S(=O)(=O)c4ccccc4)c4ccccc34)C2)nc2ccccc12 (centres unmarked) [TCMDC-140505],77.87%,–
C[C@@H](Oc1cc(-n2cnc3ccc(NC(=O)CCN4CCCCC4)cc32)sc1C(N)=O)c1ccccc1Cl [TCMDC-135971],64.1%,–
Cc1nc(-c2nc(N3CCC(O)CC3)ncc2-c2ccsc2)sc1C [TCMDC-133149],35.11%,–
CC(=O)Nc1cccc(C(=O)Nc2cccc(-c3ccc(-c4nc5c(C)cccc5[nH]4)cc3)c2)c1 [TCMDC-132136],-12.3%,–
CC(=O)Nc1ccc(CN2CCC(NC(=O)c3ccc(-c4cccc(C(F)(F)F)c4)s3)CC2)cc1 [TCMDC-134332],3.235%,–
Cc1[nH]c(CNCCCNc2cc(=O)c3ccccc3[nH]2)c(Br)c1Br [TCMDC-139780],-12%,–
S=C(NN=Cc1ccccn1)NC1CC2C=CC1C2 (stereo not drawn) [TCMDC-125752],132.2%,–
O=C(CCc1cnc[nH]1)Nc1cccc(-c2ccc(-c3nc4ccccc4[nH]3)cc2)c1 [TCMDC-132155],31.89%,–
CN1CCC(NCc2ccc(S(=O)(=O)Nc3ccc(Oc4cccc(Cl)c4)cc3)cc2)CC1 [TCMDC-136201],14.91%,–
